Consider four compounds from PubChem BioAssay (EPA / NIEHS).

Test [1] in a line: ATG_DR4_LXR_CIS: Attagene CIS-FACTORIAL HepG2 Assay for human Liver X Receptor (LXR), DR4 submotif (AID 2282929). The conditions noted are these: HepG2 Attagene DR4 cis-reporter, mRNA transcription; actives raise or lower the signal. The method, boiled down: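 Endogenous factor activity at a DR4 cis-element is read as reporter mRNA in transiently transfected HepG2 cells. Exposure lasts 24 h; transcripts are amplified, fluorescently labelled and sized by capillary electrophoresis, with DMSO as baseline.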

Test [2] deals with Aryl hydrocarbon receptor (Homo sapiens) (UniProt P35869). The test can be described thus: ATG_Ahr_CIS: Attagene CIS-FACTORIAL HepG2 Assay for human Aryl Hydrocarbon Receptor (Ahr) (AID 2282930). As to conditions: HepG2 AhR cis-factorial reporter transcription; actives raise or lower the signal. The method, boiled down:
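Following 24 h of chemical dosing, transfected HepG2 liver cells with cis-driven reporter units were lysed for RNA; reporter mRNA was quantified via RT-PCR and capillary electrophoresis, and responses fitted bidirectionally from DMSO.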

Test [3] in a line: ATG_AP_1_CIS: Attagene CIS-FACTORIAL HepG2 Assay for human Activator Protein 1 (AP-1) (AID 2282931). The conditions noted are these: HepG2 Attagene cis-factorial AP-1 reporter mRNA; actives raise or lower the signal. Put shortly:
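Fluorescence of labelled PCR fragments separated by capillary electrophoresis gives reporter mRNA levels. HepG2 with transfected cis-regulated reporter units, 24 h exposure; DMSO serves as baseline for bidirectional curve fits.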

Test [4] is described as follows: ATG_AP_2_CIS: Attagene CIS-FACTORIAL HepG2 Assay for human Activator Protein 2 (AP-2) (AID 2282932). As to conditions: HepG2 AP-2 cis-reporter, Attagene transcription factor profiling; actives raise or lower the signal. The method, boiled down: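 Cells (HepG2) transfected with promoter-driven reporter constructs, treated 24 h. Total RNA reverse-transcribed, reporter cDNA PCR-amplified, FAM-labelled by primer extension, digested, resolved by capillary electrophoresis. Activity fitted both directions versus DMSO.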

Test [5] is described as follows: ATG_BRE_CIS: Attagene CIS-FACTORIAL HepG2 Assay for human Bone Morphogenetic Protein (BMP) Response Element (BRE) (AID 2282933). The conditions noted are these: HepG2 BMP response element reporter, Attagene transcription factor profiling; actives raise or lower the signal. Put shortly:
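HepG2 cells transiently transfected with multiplexed cis-element reporter units were dosed with chemical for 24 h. Reporter mRNA was measured by RT-PCR with fluorescent labelling, HpaI digestion and capillary electrophoresis; bidirectional fitting relative to DMSO.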

The nature of test [6]: ATG_E_Box_CIS: Attagene CIS-FACTORIAL HepG2 Assay for human Enhancer Box (E-box) (AID 2282936). As to conditions: HepG2 E-box cis-reporter transcription, actives raise or lower the signal. Put shortly:
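Endogenous transcription factor activity was sensed in human HepG2 liver cells through transfected cis-promoter reporter units. After 24 h of dosing, total RNA was reverse-transcribed and reporter cDNA resolved by capillary electrophoresis.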

Test [7] can be described thus: ATG_M_61_CIS: Attagene CIS-FACTORIAL HepG2 Assay for M61 Transcription Factor (Internal Marker) (AID 2282937). The conditions noted are these: HepG2 Attagene CIS-FACTORIAL M61 internal marker reporter; actives raise or lower the signal. Put shortly:
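This endpoint serves as an internal background control within a multiplexed HepG2 cis-reporter panel. Cells are exposed for 24 h; reporter mRNA is amplified, fluorescently labelled and sized by capillary electrophoresis, with DMSO as negative control.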

Test [8] is described as follows: ATG_EGR_CIS: Attagene CIS-FACTORIAL HepG2 Assay for human Early Growth Response 1 (EGR1) (AID 2282938). As to conditions: HepG2 Attagene CIS-FACTORIAL EGR reporter mRNA; actives raise or lower the signal. The method, boiled down:
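HepG2, transient MRTU transfection (cis promoters), 24 h compound. RNA → RT (oligo-dT) → PCR → 6-FAM labelling → HpaI cut → CE fluorescence. Bidirectional fit, DMSO baseline.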

A short description of test [9]: ATG_M_19_CIS: Attagene CIS-FACTORIAL HepG2 Assay for M19 Transcription Factor (Internal Marker) (AID 2282939). As to conditions: HepG2 Attagene CIS-FACTORIAL M19 internal marker reporter; actives raise or lower the signal. Put shortly: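 HepG2 cells transiently transfected with cis-regulated multiple reporter transcription units were dosed for 24 h; reporter mRNA was quantified by RT-PCR, 6-FAM primer-extension labelling, HpaI digestion and capillary electrophoresis, with bidirectional fitting against DMSO baseline.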

Test [10] can be described thus: ATG_Ets_CIS: Attagene CIS-FACTORIAL HepG2 Assay for human Erythroblast Transformation Specific (ETS) (AID 2282941). As to conditions: HepG2 ETS cis-reporter transcription, actives raise or lower the signal. Put shortly: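 Bidirectional fit versus DMSO of reporter mRNA signal, detected by RT-PCR and capillary electrophoresis in HepG2 cells transiently transfected with cis-element reporters and dosed 24 h.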

In test [11] the target is Hepatocyte nuclear factor 3-beta (Homo sapiens) (UniProt Q9Y261). Put plainly: ATG_FoxA2_CIS: Attagene CIS-FACTORIAL HepG2 Assay for human Forkhead box A2 (FOXA2) (AID 2282942). The conditions noted are these: HepG2 cis-reporter transcription factor activity, 24 h; actives raise or lower the signal. Put shortly:
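Cells: HepG2, transient multiplex reporter transfection. Exposure 24 h. Detection: reporter-specific RT-PCR, fluorescent labelling, restriction digest, capillary electrophoresis. Analysis: bidirectional curve fit, DMSO as negative control.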

Test [12] can be described thus: ATG_FoxO_CIS: Attagene CIS-FACTORIAL HepG2 Assay for human Forkhead box O (FoxO) (AID 2282943). The conditions noted are these: HepG2 Attagene cis-reporter, FoxO element, mRNA; actives raise or lower the signal. Put shortly:
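24 h chemical exposure, HepG2 with transient cis-MRTU transfection. RNA extraction, oligo(dT) RT, reporter-specific PCR, primer-extension labelling, HpaI digestion, CE fragment analysis; bidirectional fit, DMSO baseline.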

Test [13] in a line: ATG_GATA_CIS: Attagene CIS-FACTORIAL HepG2 Assay for human GATA Binding Protein (AID 2282944). The conditions noted are these: HepG2 GATA cis-element reporter, Attagene multiplex mRNA; actives raise or lower the signal. Put shortly:
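HepG2 cells transiently transfected with multiplexed cis-element reporter units reflecting endogenous transcription factor activity; reporter mRNA measured after 24 h dosing by RT-PCR, 6-FAM labeling, HpaI digestion and capillary electrophoresis. Bidirectional fitting versus DMSO baseline.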

The nature of test [14]: ATG_GLI_CIS: Attagene CIS-FACTORIAL HepG2 Assay for human Zinc Finger Protein GLI1 (AID 2282945). The conditions noted are these: HepG2, Attagene cis-factorial reporter mRNA, GLI element; actives raise or lower the signal. The method, boiled down:
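HepG2 cells transiently transfected with cis-promoter multiplexed reporter units report endogenous transcription factor activity. After 24 h chemical exposure, reporter mRNA was quantified by RT-PCR, 6-FAM labelling, HpaI digestion and capillary electrophoresis, with bidirectional fitting against DMSO.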

Test [15] can be described thus: ATG_ISRE_CIS: Attagene CIS-FACTORIAL HepG2 Assay for human Interferon Regulatory Factor 1 (IRF1) binding to an Interferon-Stimulated Response Element (ISRE) (AID 2282948). The conditions noted are these: HepG2 ISRE cis-reporter (Attagene), mRNA transcription readout; actives raise or lower the signal. Put shortly: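 Uses HepG2 liver cells transfected with cis-regulated reporters and measures mRNA 24 h post-dosing through RT-PCR, primer-extension labelling and capillary electrophoresis, with DMSO as negative control.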

Test [16] has as its target Transcription factor E2F1 (Homo sapiens) (UniProt Q01094). Put plainly: ATG_E2F_CIS: Attagene CIS-FACTORIAL HepG2 Assay for human E2F Transcription Factor 1 (AID 2282935). The conditions noted are these: HepG2 Attagene cis-reporter, E2F reporter RNA transcripts; actives raise or lower the signal. Put shortly:
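First, HepG2 cells were transfected with reporter transcription units. Next, they were dosed for 24 h. Then RNA was isolated, converted to cDNA, PCR-amplified, FAM-labeled, HpaI-digested and analyzed by capillary electrophoresis.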

Test [17] concerns the target Bile acid receptor (Homo sapiens) (UniProt Q96RI1). The test can be described thus: ATG_IR1_CIS: Attagene CIS-FACTORIAL HepG2 Assay for human Nuclear Receptor Subfamily 1 Group H Member 4 (NR1H4), IR1 submotif (AID 2282946). As to conditions: IR1 reporter transcription, actives raise or lower the signal. Put shortly:
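Readout: reporter transcript levels by RT-PCR with fluorescent capillary electrophoresis, from HepG2 cells transiently transfected with multiplexed cis-regulated reporters and dosed 24 h. Gain- or loss-of-signal fitted versus DMSO negative control.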

The nature of test [18]: ATG_GRE_CIS: Attagene CIS-FACTORIAL HepG2 Assay for human Glucocorticoid Response Elements (GRE) (AID 2282947). As to conditions: HepG2 GRE cis-reporter, Attagene multiplex mRNA; actives raise or lower the signal. The method, boiled down:
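Cells (HepG2) bearing transfected cis-promoter reporter transcription units were treated with chemical for 24 hours. Reporter mRNA was measured via RT-PCR with capillary electrophoresis, and activity was fitted in both directions relative to DMSO.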

Test [19] can be described thus: ATG_ERE_CIS: Attagene CIS-FACTORIAL HepG2 Assay for Estrogen Response Element (ERE) (AID 2282940). As to conditions: HepG2 ERE cis-reporter, Attagene RNA transcript; actives raise or lower the signal. Put shortly: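 HepG2 cells transiently transfected with cis-promoter-driven multiplexed reporter transcription units report endogenous TF activity. After 24 h compound exposure, reporter mRNA is quantified by RT-PCR with capillary electrophoresis fluorescence; bidirectional fitting versus DMSO baseline.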

In general, AC50 refers to the concentration at which the activity in the assay is half-maximal.

Calls of active or inactive are those of the source. The calls were made as follows: active = hit-call score of the fitted dose curve at least 0.9, where 1 is the maximum; inactive = score below 0.9.

Hepatocyte nuclear factor 3-beta (Homo sapiens), sequence (Q9Y261 whole entry, looked up): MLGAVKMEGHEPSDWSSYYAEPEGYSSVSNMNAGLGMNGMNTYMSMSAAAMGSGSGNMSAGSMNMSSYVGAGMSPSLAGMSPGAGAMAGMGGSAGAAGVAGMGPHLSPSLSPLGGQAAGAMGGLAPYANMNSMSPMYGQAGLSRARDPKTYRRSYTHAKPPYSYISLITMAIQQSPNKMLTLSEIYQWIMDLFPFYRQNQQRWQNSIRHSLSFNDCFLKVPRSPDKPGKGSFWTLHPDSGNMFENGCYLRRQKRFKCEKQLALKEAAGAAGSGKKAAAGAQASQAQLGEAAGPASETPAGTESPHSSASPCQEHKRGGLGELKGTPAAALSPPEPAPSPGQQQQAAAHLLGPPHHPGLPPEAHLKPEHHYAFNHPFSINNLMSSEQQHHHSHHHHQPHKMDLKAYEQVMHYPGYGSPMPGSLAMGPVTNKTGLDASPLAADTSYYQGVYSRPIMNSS
Bile acid receptor (Homo sapiens), sequence (Q96RI1 whole entry, looked up): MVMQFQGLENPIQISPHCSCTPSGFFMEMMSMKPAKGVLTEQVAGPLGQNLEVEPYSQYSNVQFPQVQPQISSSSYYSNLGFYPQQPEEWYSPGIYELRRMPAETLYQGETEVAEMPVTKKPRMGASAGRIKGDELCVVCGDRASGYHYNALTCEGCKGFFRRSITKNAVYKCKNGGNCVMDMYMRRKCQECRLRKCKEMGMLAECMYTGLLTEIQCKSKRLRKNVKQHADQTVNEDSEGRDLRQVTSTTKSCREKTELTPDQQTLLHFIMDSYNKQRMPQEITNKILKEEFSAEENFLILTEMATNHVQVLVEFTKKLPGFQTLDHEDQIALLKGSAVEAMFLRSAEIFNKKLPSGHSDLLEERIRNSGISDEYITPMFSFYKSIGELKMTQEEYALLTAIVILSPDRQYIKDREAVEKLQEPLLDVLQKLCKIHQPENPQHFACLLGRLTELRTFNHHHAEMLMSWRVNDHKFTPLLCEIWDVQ
Transcription factor E2F1 (Homo sapiens), sequence (Q01094 whole entry, looked up): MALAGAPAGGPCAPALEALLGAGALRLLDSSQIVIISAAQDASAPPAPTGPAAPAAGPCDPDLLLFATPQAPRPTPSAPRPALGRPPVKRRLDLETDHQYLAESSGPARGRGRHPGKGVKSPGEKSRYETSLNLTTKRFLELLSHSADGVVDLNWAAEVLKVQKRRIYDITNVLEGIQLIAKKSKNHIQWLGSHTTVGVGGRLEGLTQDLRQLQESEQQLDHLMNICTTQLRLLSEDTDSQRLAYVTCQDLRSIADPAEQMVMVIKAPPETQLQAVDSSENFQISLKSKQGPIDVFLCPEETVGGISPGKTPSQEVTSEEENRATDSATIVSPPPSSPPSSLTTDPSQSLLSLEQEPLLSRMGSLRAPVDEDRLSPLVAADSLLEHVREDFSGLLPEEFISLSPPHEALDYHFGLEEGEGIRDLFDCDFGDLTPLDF
Aryl hydrocarbon receptor (Homo sapiens), sequence (P35869 whole entry, looked up): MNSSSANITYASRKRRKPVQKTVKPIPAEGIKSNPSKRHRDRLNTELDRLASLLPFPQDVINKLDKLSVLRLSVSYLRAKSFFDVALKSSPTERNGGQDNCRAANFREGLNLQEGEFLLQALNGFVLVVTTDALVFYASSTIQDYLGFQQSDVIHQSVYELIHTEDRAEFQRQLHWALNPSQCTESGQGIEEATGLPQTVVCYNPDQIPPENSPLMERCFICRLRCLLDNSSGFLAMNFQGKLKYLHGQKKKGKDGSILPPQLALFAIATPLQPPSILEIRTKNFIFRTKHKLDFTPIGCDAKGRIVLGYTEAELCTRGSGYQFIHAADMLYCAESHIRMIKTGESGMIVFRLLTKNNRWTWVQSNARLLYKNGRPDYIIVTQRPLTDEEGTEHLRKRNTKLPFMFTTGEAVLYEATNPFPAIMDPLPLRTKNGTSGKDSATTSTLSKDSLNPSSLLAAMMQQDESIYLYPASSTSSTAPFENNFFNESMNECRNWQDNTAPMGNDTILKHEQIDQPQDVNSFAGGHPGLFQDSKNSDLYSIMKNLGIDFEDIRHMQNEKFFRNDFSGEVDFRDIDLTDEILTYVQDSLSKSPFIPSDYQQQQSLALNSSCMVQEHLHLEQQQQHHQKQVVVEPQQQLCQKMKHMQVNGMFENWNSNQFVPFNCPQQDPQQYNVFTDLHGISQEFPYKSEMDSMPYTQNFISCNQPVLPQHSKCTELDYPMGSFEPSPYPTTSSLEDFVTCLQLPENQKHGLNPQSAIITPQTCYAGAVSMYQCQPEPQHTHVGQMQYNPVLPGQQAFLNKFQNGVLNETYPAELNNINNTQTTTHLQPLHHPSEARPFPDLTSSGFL

Take `N#CS`: the compound was called inactive in test [1], in test [2], in [3], in test [4], in test [5] and in test [6]. In addition, the call in [7], in [8], in [9], in test [10], in [11] and in [12] was inactive. The call in test [13], in test [14] and in test [15] was inactive.
`c1ccc2c(c1)Oc1ccccc1O2`: the outcome in [1], in test [3], in test [4], in test [5], in test [16] and in test [6] was inactive. The compound was classed as inactive in test [7], in [8], in [9], in test [11], in test [12] and in [13]. Further, the compound was classed as inactive in test [14], in test [17], in test [18] and in [15]. Further, the AC50 in test [2] is 667 nM (active).
With `CCCCCCCCCCBr`, the result in [1], in test [2], in [3], in test [4], in [5] and in test [16] was inactive. In addition, the outcome in test [6], in test [8], in [19], in test [10], in test [11] and in test [12] was inactive. In addition, the result in test [13], in [14], in test [17], in test [18] and in test [15] was inactive.
Turning to `O=C(NC(=O)c1c(F)cccc1F)Nc1cc(Cl)c(Oc2ncc(C(F)(F)F)cc2Cl)c(Cl)c1`, in test [1], the AC50 is 4.57 µM (active). Also, the compound was classed as inactive in test [2], in test [3], in test [4], in [5], in [16] and in test [6]. Besides, the compound was called inactive in [7], in test [9], in test [19], in [10], in test [12] and in [13]. In addition, the call in [14], in test [17] and in [15] was inactive.
